Screening data as filed in PubChem.
HCV inh: inhibitors of hepatitis C virus infection; Huh7.5.1 HCVcc-Cre infection, luciferase reporter, 44 h; Potency, µM (titrated, usually from 41.8 µM), for inactives: top-dose activity change, negative = inhibition, usual class: inhibitors; 340,000 tested, 3.4% active; AID 651820; active = well fitted inhibition curve with a large enough effect; inconclusive = small, poorly fitted or top-dose-only effect, or another doubt; inactive = no such curve, though single readings can be large or run the other way; also: potency is read from the fitted curve at half-maximal effect
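A cell-based infection assay in which seeded cells (1,000 per well) receive test compound after 4 h, are inoculated with HCVcc-Cre at approximately 0.5 moi, and are incubated 44 h before luminescence detection.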
FMDV inh: blocks foot and mouth disease virus; FMDV antiviral cell-based qHTS; 410,000 tested, 1.2% active; Potency, µM (titrated, usually from 57.9 µM), for inactives: top-dose activity change, negative = inhibition, hits mostly inhibitors; AID 1159524; calls by dose curve; tested in HEK293T cells; also: read-out not given here; potency is read from the fitted curve at half-maximal effect; nearly all actives have a fitted effect of over 45% in size
MARV entry inh: blocks Marburg virus binding to or entry into cells. Potency, µM (highest dose often 37.8 µM), for the others: top-dose activity change, negative = inhibition, most hits filed as inhibitors. Marburg virus pseudotyped entry inhibition, cell reporter. AID 540276. 300,000 tested, 1.8% active; calls by dose curve; tested in HEK293 cells; also: potency is read from the fitted curve at half-maximal effect
LASV entry inh: blocks Lassa virus binding to or entry into cells; Potency, µM (titrated, usually from 37.9 µM), for inactives: at the highest dose activity change, negative = inhibition, most hits filed as inhibitors; Lassa virus pseudotype entry inhibition, cell reporter; AID 540256; 300,000 tested, 1.2% active; calls by dose curve; tested in HEK293 cells; also: potency is read from the fitted curve at half-maximal effect; nearly all actives have a fitted effect of over 50% in size
HCMV antiviral: blocks human cytomegalovirus replication; activity change, negative = inhibition, % at 57.5 µM; HFF cells, HCMV-luciferase reporter, 72 h; hits give low values; AID 1259415; 410,000 tested, 4.5% active; in the data active = activity change below about -60%; inconclusive = no clear call, values can overlap the other calls; inactive = above about -39%
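Screen run at 2 compound doses on HFFs infected with reporter HCMV, MOI 1 PFU/cell. Luciferase activity from cell lysates at 72 h post infection gave inhibition relative to buffer-only and Salinomycin wells.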
* = called active by the depositor; [ ] = remark or other dose. Only some compounds are listed: those with a hit (about 7.9% of all), similar ones and a draw of the others. % is scaled to controls: 0 for no effect and ±100 for the full control effect.

CCc1ccc2oc(-c3ccc(NC(=O)c4cccc(Cl)c4Cl)cc3)nc2c1 was read as FMDV inh 12.6µM*, LASV entry inh -26.9%[46.1 µM] and HCMV antiviral -70.1*.
Cc1nc2cc(-c3ccsc3-n3c(C)ccc3C)[nH]n2c(=O)c1Cl was read as HCV inh 19.5%, FMDV inh 31.6µM*, MARV entry inh -29.7%, LASV entry inh -1.3% and HCMV antiviral -12.5.
For CCCNC(=O)C[C@@H]1CC[C@H]2NC[C@H](O)COC[C@@H]2O1 the results were FMDV inh -16.2% and HCMV antiviral -11.2.
Screening Cc1ccc(S(=O)(=O)NC(C)(C)CN2CCCCC2)cc1 returned HCV inh 15.1%, FMDV inh -1.7% and HCMV antiviral 40.9.
For CC(=O)c1c(C)[nH]c(C(=O)OCC(=O)Nc2ccc(Cl)cc2[N+](=O)[O-])c1C the results were HCV inh inconclusive, FMDV inh inconclusive, MARV entry inh 6.31µM*, LASV entry inh -15.2% and HCMV antiviral inconclusive.
For O=C(CCCN1C(=O)c2cccc3cccc(c23)C1=O)N1CCN(c2ccccc2)CC1 the results were HCV inh inconclusive, FMDV inh inconclusive, MARV entry inh 7.8%, LASV entry inh -9.7% and HCMV antiviral inconclusive.
Screening COc1ccccc1-c1cc2c(Nc3ccc(NC(C)=O)cc3)nccc2[nH]1 returned HCMV antiviral -4.6.
COc1cc(=O)n2c(c1C(=O)NCc1ccco1)CCN(C(=O)c1cccnc1SC)CC2 was read as FMDV inh 17.4%.
Screening CCN(C(=O)c1cc(S(=O)(=O)N2CCOCC2)cn1C)c1ccc(OC)cc1 returned FMDV inh -17.0%, LASV entry inh 22.3%[46.1 µM] and HCMV antiviral -66.9*.
For Cc1cc(C)c(C#N)c(Sc2nc(C)c([N+](=O)[O-])c(C)c2C#N)n1 the results were FMDV inh 22.4µM* and HCMV antiviral -37.9.
Screening O=C(N/N=C/c1ccc(O)c2ncccc12)c1cccc(Br)c1 returned HCV inh 3.55µM*, FMDV inh -3.7%, MARV entry inh 13µM*, LASV entry inh inconclusive and HCMV antiviral -98.9*.
Screening O=S(=O)(c1ccccc1Br)N1CCN(c2ncccn2)CC1 returned HCV inh inconclusive, FMDV inh -7.7%, MARV entry inh 1.8%[46.1 µM] and HCMV antiviral 12.9.
`COc1ccc(NC(=O)c2nc[nH]c2C(=O)N[C@@H](CC(C)C)C(=O)OC(C)(C)C)cc1` gave HCV inh -25.0%, FMDV inh -24.2% and HCMV antiviral -78.3*.
Screening Cc1c(N2C(=O)/C(=C/c3ccccc3)SC2=S)c(=O)n(-c2ccccc2)n1C returned HCV inh -6.3%, FMDV inh -29.5%, MARV entry inh -1.0%, LASV entry inh -17.7% and HCMV antiviral inconclusive.
CCOC(=O)c1c(C)n(-c2ccccc2)c2ccc(OCCN(C)C)cc12 was read as HCV inh 15.8µM*, FMDV inh 31.5%, MARV entry inh inconclusive, LASV entry inh inconclusive and HCMV antiviral 17.3.
For COC(=O)C12OCC34C(CC5C(C)=C(O)C(=O)CC5(C)C3C(O)C1O)OC(=O)C(OC(=O)C=C(C)C)C24 (stereo unspecified) the results were FMDV inh -41.9%, MARV entry inh inconclusive, LASV entry inh inconclusive and HCMV antiviral -98.6*.
`CC(=NCCc1ccccc1)c1c(O)[nH]c(=O)[nH]c1=O` gave HCV inh 2.5%, FMDV inh 6.2%, MARV entry inh -6.9%[46.1 µM], LASV entry inh -14.6% and HCMV antiviral 5.9.
For CC(=NNC(=O)c1ccncc1)c1ccc2ccccc2c1O the results were HCV inh inconclusive, FMDV inh -1.7%, MARV entry inh 7.94µM*, LASV entry inh 5.01µM* and HCMV antiviral -76.7*.
Screening COc1ccc(CC2NCC(O)C2OC(C)=O)cc1 (stereo unspecified) returned HCV inh 0.562µM*, FMDV inh inconclusive and HCMV antiviral -108.7*.
`CCc1ccc(/C=C/c2c([N+](=O)[O-])c(=O)n(C)c(=O)n2C)cc1` gave HCV inh inconclusive, FMDV inh 15.8µM* and HCMV antiviral -97.9*.
`CC(C)CNc1ncnc2c1ncn2[C@H]1CN(Cc2cccc3ccccc23)C[C@@H](CO)O1` gave FMDV inh -2.2% and HCMV antiviral -69.6*.
Screening Nc1ccc(Oc2cccc(Oc3ccc(N)cc3)c2)cc1 returned HCV inh -11.1%, FMDV inh 10µM*, MARV entry inh inconclusive, LASV entry inh inconclusive and HCMV antiviral -75.8*.
`COc1cc(N(Cc2ccccc2)Cc2ccccc2)c2ncn(C(C)C)c2c1` gave HCV inh 11.2µM*, FMDV inh -19.6% and HCMV antiviral -87.1*.
Screening C=CCn1c(=O)c(C(=O)NCc2ccc(Cl)cc2)c(O)c2ccccc21 returned HCV inh 2.6%, FMDV inh -28.3% and HCMV antiviral -65.9*.
`COc1ccc2[nH]c3c(c2c1)CCN1C(=O)C(CC(=O)NCCCn2ccnc2)C[C@H](C(=O)N(C(C)C)C(C)C)[C@@]31C` (stereo partly specified) gave HCV inh -4.4%, FMDV inh 0.0% and HCMV antiviral -18.4.
Screening Cc1ccc(S(=O)(=O)c2nnn3c2nc(N2CCCCC2)c2ccccc23)cc1 returned HCV inh -2.0%, FMDV inh -7.1%, MARV entry inh inconclusive, LASV entry inh 29.1% and HCMV antiviral 36.5.
For Fc1ccc2c(c1)c1n[nH]c(=S)nc1n2CCc1ccccc1 the results were HCV inh 7.4%, FMDV inh -5.6% and HCMV antiviral inconclusive.
`COc1ccc(Nc2nnc(SC(C(=O)Nc3cc(C)ccc3C)c3ccccc3)s2)cc1` (stereo unspecified) gave HCV inh inconclusive, FMDV inh -6.6%, MARV entry inh inconclusive, LASV entry inh inconclusive and HCMV antiviral -99.7*.
`COc1ccccc1CNCc1cccc(Oc2ccccc2)c1` gave HCV inh -3.7%, FMDV inh -22.6%, MARV entry inh 11.2µM*, LASV entry inh -14.6%[46.1 µM] and HCMV antiviral 47.7.
`COc1ccc(NC(=O)CCn2cnc3onc(-c4ccc(F)cc4)c3c2=O)cc1OC` gave FMDV inh 10µM*, LASV entry inh -0.4%[46.1 µM] and HCMV antiviral -71.8*.
COc1ccc(/C=C/C(=O)Nc2sc3c(c2C(N)=O)CCC(C)C3)cc1OC (stereo unspecified) was read as FMDV inh 5.6%, MARV entry inh 12.6%[46.1 µM], LASV entry inh -23.5%[46.1 µM] and HCMV antiviral -20.1.
`COc1ccc(Cl)cc1C(=O)Nc1ccc(NC(=O)c2ccco2)cc1` gave HCV inh inconclusive, FMDV inh -2.5%, MARV entry inh 0.1% and LASV entry inh 3.3%.
